Source: PubChem (National Center for Advancing Translational Sciences (NCATS))
A selection: hits, their analogues and other compounds. The true share with any hit is near 7%.
PI5P4Ka inh – inhibitors of human PI5P4K alpha. PI5P4Kalpha enzyme, ADP-Glo luminescence, 60 min; hits give low values. max response, %. P48426. AID 652105. actives 1.2% (n = 330,000); active = max response of -50% or lower; inconclusive = between -30% and -50%; inactive = -30% or higher; also: value at the top dose of about 77 µM; % is scaled to controls: 0 for no effect and ±100 for the full control effect
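PI5P4Kalpha ADP-Glo assay; 5 microM ATP final; 60 min RT reaction; HEPES pH 7.4/EGTA/CHAPS, 5% DMSO; controls lacking substrate or enzyme; luminescent end-point.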
JMJD2A Tudor – blocks the human JMJD2A Tudor domain | Potency, µM (highest dose often 114 µM), for inactives: at the highest dose activity change, negative = inhibition, usual class: inhibitors | AlphaScreen JMJD2A-Tudor / H3K4me3 peptide binding | actives 4.4% (n = 390,000); also: potency is read from the fitted curve at half-maximal effect; % is scaled to controls: 0 for no effect and ±100 for the full control effect; nearly all actives have a fitted effect of over 50% in size
PLK1 PBD inh – inhibitors of human PLK1 polo-box domain binding. Potency, µM, without a hit: max response, negative = inhibition, hits mostly inhibitors. P53350. Plk1 PBD binding of FITC phosphopeptide, fluorescence polarization. actives 2.8% (n = 360,000). AID 720504; also: potency is read from the fitted curve at half-maximal effect; series mostly up to about 57 µM; % is scaled to controls: 0 for no effect and ±100 for the full control effect; nearly all actives have a fitted effect of over 65% in size
Target sequence (P53350 whole entry, looked up, the tested form may be a part): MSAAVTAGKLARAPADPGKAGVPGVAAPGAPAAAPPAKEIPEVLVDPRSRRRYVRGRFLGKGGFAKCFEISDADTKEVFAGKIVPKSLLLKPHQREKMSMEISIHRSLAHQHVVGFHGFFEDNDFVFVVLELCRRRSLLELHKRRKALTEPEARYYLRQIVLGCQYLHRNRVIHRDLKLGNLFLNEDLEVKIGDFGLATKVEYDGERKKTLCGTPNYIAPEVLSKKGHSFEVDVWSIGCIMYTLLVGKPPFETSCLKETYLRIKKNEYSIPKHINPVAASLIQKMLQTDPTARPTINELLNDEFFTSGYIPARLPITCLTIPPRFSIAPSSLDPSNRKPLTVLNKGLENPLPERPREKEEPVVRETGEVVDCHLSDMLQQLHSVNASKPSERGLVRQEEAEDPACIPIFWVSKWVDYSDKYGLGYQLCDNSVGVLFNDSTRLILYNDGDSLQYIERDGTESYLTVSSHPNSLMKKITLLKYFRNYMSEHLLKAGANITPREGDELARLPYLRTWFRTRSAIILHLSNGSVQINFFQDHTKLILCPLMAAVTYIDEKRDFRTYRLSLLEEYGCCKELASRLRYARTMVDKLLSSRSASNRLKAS
BAZ2B inh – inhibitors of human BAZ2B bromodomain | Q9UIF8 | AlphaScreen BAZ2B-H3K14Ac peptide displacement | Potency, µM (doses to about 114 µM), inactives show top-dose activity change, negative = inhibition, actives largely listed as inhibitors | actives 4.4% (n = 360,000) | AID 504333; also: potency is read from the fitted curve at half-maximal effect; % is scaled to controls: 0 for no effect and ±100 for the full control effect; nearly all actives have a fitted effect of over 60% in size
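In this displacement format the biotinylated H3(5-23) peptide acetylated at Lys14 serves as ligand at 50 nM, with BAZ2B at 50 nM in PBS pH 7.4 containing 0.01% Tween-20. Donor and acceptor beads are 10 ug/mL final.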
KAT2A inh – GCN5L2 (KAT2A) acetyltransferase inhibition; Q92830; GCN5L2 HAT assay, ThioGlo1 CoA-SH fluorescence; Potency, µM (series often up to 58.9 µM), for the others: at the top dose activity change, negative = inhibition, usual class: inhibitors; actives 0.21% (n = 390,000); AID 504327; also: potency is read from the fitted curve at half-maximal effect; % is scaled to controls: 0 for no effect and ±100 for the full control effect
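GCN5L2 (20nM final) in 50mM HEPES, 0.1mM EDTA pH 7.5, 0.01% Tween-20 was preincubated 15 min at room temperature with compound, then given ThioGlo1 (50uM), H3(1-25) peptide (75uM) and acetyl-CoA (70uM); CoA-thiol fluorescence (Ex340/Em540) was read at 0 and 20 min.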
HP1b binding inh – inhibitors of HP1-beta chromodomain binding to methylated histone tails. P83916. AlphaScreen HP1-beta / biotin-H3K9me3 peptide binding. Potency, µM (highest dose often 114 µM), for inactives: at the top dose activity change, negative = inhibition, usual class: inhibitors. actives 0.56% (n = 390,000). AID 540317; also: potency is read from the fitted curve at half-maximal effect; nearly all actives have a fitted effect of over 70% in size
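HP1-beta protein (50 nM final) preincubated 30 min at room temperature with biotinylated H3(1-18)K9me3 peptide (50 nM) in PBS pH 7.4, 0.01% Tween-20, then compound added for 30 min. AlphaScreen streptavidin donor/nickel chelate acceptor beads (10 ug/mL final), 30 min dark, luminescence read.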
* = called active by the depositor; ? = inconclusive; / = no result shown; ! = not active in a repeat; [ ] = another dose, or the depositor's remark. Unless noted, calls follow the shape of the dose curve; as a rule, active = well fitted curve in the direction sought with a large enough effect; inconclusive = small, poorly fitted or top-dose-only effect, or another doubt; inactive = no such curve, though single readings can be large; an effect the other way counts as inactive or inconclusive.

SMILES	PI5P4Ka inh	JMJD2A Tudor	PLK1 PBD inh	BAZ2B inh	KAT2A inh	HP1b binding inh
COc1ccc2nc3ccccc3nc2c1NC(=O)c1ccccc1Cl	-5	-2%	38µM*	-2%	-5%	10%
Cc1cccc(C(=O)NC(=S)Nc2ccc(S(=O)(=O)N3CCCCC3)cc2)c1	2	-2%[11.4 µM]	?	-25%	-4%	38%
CNC(=S)N1N=C(c2ccc(Br)cc2)CC1c1ccc(Br)cc1 (centres undefined)	-3	-27%	0%	-3%	-9%	22%
Cc1cc(C(=O)NCC(=O)Nc2ccc(F)c(F)c2)c(C)o1	-2	-14%	-3%	/	0%	7%
Cc1ccc(NCC(=O)Nc2cccc(S(=O)(=O)N(C)C)c2)cc1S(=O)(=O)N1CCCCCC1	-4	-33%	2%	-7%	-7%	-12%
Cc1cc(C)c(NC(=O)CN(C)CC(=O)Nc2cccc(S(=O)(=O)N(C)c3ccccc3)c2)c(C)c1	-6	7.1µM*	-13%	/	-7%	?
CC(c1nc2ccccc2n1Cc1ccccc1)n1c(-c2cnccn2)nc2ccccc21 (centres undefined)	0	/	0%	/	/	/
CC(=O)c1cc(F)c(N2CCN(C(=O)Cc3ccccc3)CC2)cc1C	-6	-5%	-2%	56µM*	4%	36%
O=C(N/N=C/c1c[nH]c2ccccc12)C1CC1c1ccccc1 (centres undefined)	2	-33%	2%	-27%	-3%	6%
CC(=O)N1CCOc2ccc(S(=O)(=O)NCCc3ccc(S(N)(=O)=O)cc3)cc21	0	?	27µM*	-3%	-1%	12%
O=C(Cn1cnc2sc(-c3ccccc3)cc2c1=O)NCc1ccco1	-83*	3.2µM*	2.7µM*	?	?	8.9µM*
Cc1ccc(CNC(=O)C2CCCN(S(=O)(=O)c3ccc4c(ccn4C)c3)C2)cc1 (centres undefined)	/	-7%	/	-1%	3%	21%[57 µM]
CC(=O)NC(=S)Nc1sc2c(c1C#N)CCCCC2	1	-24%	11µM*	4%	1%	-12%
COCc1nnc(NS(=O)(=O)c2ccc(C)cc2)s1	-2	?	-21%	-9%	1%	63%
COc1ccccc1N1CCN(Cc2nc3ccsc3c(=O)[nH]2)CC1	-3	3.5µM*	1%	-7%	-23%	9%
CC(C)=CCc1c2c(c(O)c3c(=O)c(O)c(-c4ccccc4)oc13)C=CC(C)(C)O2	/	/	/	/	-14%	/
CCCCC[C@]12Cc3cc(OC)c(OC)cc3C(O1)c1c(cc(C)n(-c3ccccc3)c1=O)O2	/	/	/	11µM*	-4%[12.7 µM]	/
COc1ccc(OC)c(NC(=O)CCN2CCN(CCO)CC2)c1	1	-15%	-11%	?	-3%	11%
Cc1ccc2nc(-c3ccccn3)c(NC3CCCC3)n2c1	-8	45µM*	-14%	-9%	-3%	?
CCN(CC(=O)NCc1ccc(F)cc1)C(=O)/C=C/c1cc(OC)ccc1OC	9	-2%	2%	27%	-14%	14%
CC(C)(C)NCC(O)COCc1ccc(Cl)cc1 (centres undefined)	-12	-10%[11.4 µM]	24µM*	6%	-5%	1%
O=c1[nH]c(-c2ccccc2)cs1	3	-12%	-6%	-6%	-2%	10%
COc1ccc(N2CCN(c3cc(C)c4ccc(O)cc4n3)CC2)cc1	3	?	5%	45µM*	-3%	16%
COc1ccc(OC(=O)c2ccc(Cl)cc2)c(C(C)=O)c1	-4	5%	-7%	104%	-6%	11%
Cc1ccc(S(=O)(=O)Nc2nc3ccccc3nc2N2CCN(c3ccccc3F)CC2)cc1	-1	-29%	?	?	-16%	12%
SMILES	PI5P4Ka inh	JMJD2A Tudor	PLK1 PBD inh	BAZ2B inh	KAT2A inh	HP1b binding inh
Brc1ccc(N=NNc2ccccc2)cc1	24	-26%	7%	40µM*	-3%	34%
N#Cc1ccc(NC(=O)CSc2nc3[nH]c(=O)cc(O)c3s2)cc1	-8	?	-3%	-10%	-12%	24%
O=S(=O)(c1ccccc1F)N1CCN(Cc2cc3c(cc2Br)OCCO3)CC1	3	1%	-3%	-3%	-10%	35%
COc1ccc(NC(=O)c2c(NCc3ccc(C)o3)sc3c2CCC(C)C3)cc1 (centres undefined)	/	45µM*	/	-34%	-13%	-19%
O=C(NC(=S)NNC(=O)c1cccs1)c1ccccc1	-19	-18%	-28%	6%	-10%	11%
C=CCn1c(-c2ccc(OC)c(OC)c2)n[nH]c1=S	-11	25µM*	-1%	-8%	-4%	14%
CCCCCn1c(=N)n(CC(O)COc2cccc(C)c2)c2ccccc21 (centres undefined)	/	-11%	/	-16%	4%	32%
Cc1ccc(N(C)S(=O)(=O)c2cccc(C(=O)NCCCN3CCCC3=O)c2)cc1	2	-7%	-5%	33%	-9%	21%
COc1ccc(-c2cc(-c3ccccc3)no2)cc1	-2	1%	1%	10%	-19%	38%
O=C(Cn1c(=O)nc(-c2ccccc2)c2ccccc21)NCc1ccccc1Cl	/	-28%	/	-8%	6%	19%
Cc1cc(C)cc(NC(=O)Nc2cccs2)c1	/	-16%	/	-25%	-3%	18%
O=C(/C=C/c1ccccc1)c1cc(Br)ccc(=O)c1O	-25	56µM*	27µM*	45µM*	-16%	?
C/C=C/C=C\C(=O)Nc1cccc(C2=NOC3(C2)C[C@@H](C(N)=O)N(C(=O)c2cc([N+](=O)[O-])cc([N+](=O)[O-])c2C)C3)c1 (some centres undefined)	-71*	-35%	34µM*	-11%	8%	-13%
O=C(NN=Cc1c(O)ccc2ccccc12)c1ccncc1	21	79µM*	57%	/	/	24%
CC1CCN(CCCNC(=O)CN2C(=O)CSc3ccc(S(=O)(=O)N4CCC(C)CC4)cc32)CC1	3	56µM*!	2%	-7%	-5%	?
Cc1ccc2nc(CCc3nc4ccc(C)cc4o3)oc2c1	-29	?	6µM*	/	-2%	-13%
CC(=NNC(=S)N1CC2CCC(CC2)C1)c1cccc(C)n1	4	22µM*	-25%	/	/	?
O=C(CCS(=O)(=O)c1ccc(Br)cc1)NC1CCCC1	/	50µM*	?	50µM*	-2%	-28%
